This is an account of results in PubChem BioAssay AID651642 (Sanford-Burnham Center for Chemical Genomics, 2012).

The source made the active and inactive calls.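 Rule for the calls: active = average half-effect concentration of 10 µM or less in every one of the four cell panels; inactive = the rest.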

The test system of this test is HL-1. The test is described as follows: cardiomyocyte survival under oxidative or metabolic stress – cell-based, panel, H9c2 and HL-1, H2O2, 2-deoxyglucose, ATP luminescence, SAR follow-up (AID 651642). The conditions noted are these: H9c2/HL-1 cardiomyocyte 2-deoxyglucose damage, mean of runs, with 2-deoxyglucose.

With `CCOC(=O)c1cccc(NC(=O)c2cc(-c3cc(OC)c(OC)c(OC)c3)nc3c(Cl)cccc23)c1`, the molecule was called inactive.
As for `COc1cc(-c2cc(C(=O)Nc3cccc(C(=O)NCc4ccccc4)c3)c3ccccc3n2)cc(OC)c1OC`, the entry is “active”.
In the case of `COc1ccc2nc(-c3cc(OC)c(OC)c(OC)c3)cc(C(=O)NCC(=O)Nc3cccc(C(C)=O)c3)c2c1` it was “active”; in that of `COc1ccc(NC(=O)CNC(=O)c2cc(-c3cc(OC)c(OC)c(OC)c3)nc3ccccc23)cc1`, “active”; in that of `CCOC(=O)c1cccc(NC(=O)CNC(=O)c2cc(-c3cc(OC)c(OC)c(OC)c3)nc3c(Cl)cccc23)c1`, “inactive”.
As for `COc1ccc2c(c1OC)C(=O)N1c3ccccc3C(=O)N(Cc3cccc(C)c3)C21` (centres undefined), the entry is “inactive”.
Take `COc1ccc2c(c1OC)C(=O)N1c3ccccc3C(=O)N(Cc3c(Cl)cccc3Cl)C21` (centres undefined): the outcome was inactive.
Turning to `COc1ccccc1CN1C(=O)c2ccccc2N2C(=O)c3c(ccc(OC)c3OC)C12` (centres undefined), the call was active.
In the case of `COc1ccc2c(c1OC)C(=O)N1c3ccccc3C(=O)N(Cc3ccc(F)cc3)C21` (centres undefined) it was “inactive”; in that of `COc1ccc2c(c1OC)C(=O)N1c3ccccc3C(=O)N(Cc3cccc(Br)c3)C21` (centres undefined), “active”.
In the case of `CCOC(=O)c1cccc(NC(=O)c2cc(-c3cc(OC)c(OC)c(OC)c3)nc3ccc(Br)cc23)c1` it was “inactive”; in that of `COc1cc(-c2cc(C(=O)Nc3cccc(C(=O)N(C)C)c3)c3ccccc3n2)cc(OC)c1OC`, “inactive”.
As for `CCOC(=O)c1ccc(NC(=O)c2cc(-c3cc(OC)c(OC)c(OC)c3)nc3ccccc23)cc1`, the entry is “inactive”; as for `COc1cc(-c2cc(C(=O)Nc3cccc(-c4nn[nH]n4)c3)c3ccccc3n2)cc(OC)c1OC`, “inactive”.
In the case of `CCOC(=O)c1cccc(NC(=O)c2cc(-c3cc(OC)c(OC)c(OC)c3)nc3ccc(OC)cc23)c1`, the result was inactive.
In the case of `COc1cc(-c2cc(C(=O)Nc3cccc(C(C)=O)c3)c3cc(F)ccc3n2)cc(OC)c1OC` it was “inactive”.
For `COc1cc(-c2cc(C(=O)Nc3cccc(C#N)c3)c3ccccc3n2)cc(OC)c1OC`, the molecule was classed as inactive.
As for `COc1cc(-c2cc(C(=O)NCC(=O)Nc3ccc(C(C)=O)cc3)c3cc(F)ccc3n2)cc(OC)c1OC`, the entry is “inactive”.
In the case of `COc1ccc2c(c1OC)C(=O)N1c3ccccc3C(=O)N(Cc3ccccc3)C21` (centres undefined) it was “inactive”.
